Laboratory results: PubChem BioAssay AID493240 (Broad Institute, 2011)
Screen size: about 1,300 compounds; about 270 (21%) were called active. Only a sample is shown. Results with a measured potency or affinity are listed apart. Values without a mark were called inactive. How the calls were made is not given here.

Test: SK-MEL-5 parental cell viability loss, dose response, orthogonal assay for MITF inhibitor project, CellTiter-Glo, cherry-picked, set 3 (AID 493240)
Details: SK-MEL-5 viability, ATP luminescence (CellTiter-Glo), 24 h; series mostly up to 35 µM; activity change, negative = viability loss: at the top concentration

Row | Compound | activity change, negative = viability loss [%]
1 | COc1cccc(/C=C/C(=O)c2ccc3c(c2)OCCO3)c1OC | -13.2
2 | O=C(/C=C/c1ccc2c(c1)OCCO2)c1ccccc1 | 9.59
3 | O=C(Nc1nc2ccsc2c(=O)s1)C1CCC1 | 4.21
4 | O=C(Nc1ccccc1Cl)c1cc(=O)c2ccccc2o1 | 3.54
5 | Cc1ccc(-c2noc(CN3CCCCC3)n2)cc1 | 2.86
6 | Cc1cc(C)c2c(N)c(C(=O)N/N=C/c3cccnc3)sc2n1 | 2.32
7 | Cc1nc2ccc(NC(=O)c3ccco3)cc2nc1C | 10.6
8 | COc1cccc(/C=N/NC(=O)c2cccs2)c1 | -10.1
9 | CC1Cc2cc(-c3csc(N)n3)ccc2O1 (stereo unspecified) | -10.4
10 | CCCCOc1ccc(-c2ncc([N+](=O)[O-])cn2)cc1 | 1.91
11 | COC(=O)CSC1=C(C#N)C(=O)NC(c2ccccc2)S1 (stereo unspecified) | -11.5
12 | COc1nc(NC2CCCCC2)nc(NC(C)(C)C)n1 | -5.55
13 | Cc1ccc2nc(Cc3ccc(N)cc3)oc2c1 | 10.2
14 | Cc1nc(NC(=O)/C=C/c2ccccc2)n[nH]1 | -31.4
15 | CCCc1ccc(-c2ccc(/C=C/C(=O)O)cc2)nc1 | -10.5
16 | [2H]C(CCOS(N)(=O)=O)c1ccc(C(C)(C)C)cc1 (stereo unspecified) | 2.67
17 | CC(=O)N(C1CC(C)C(C#N)(C#N)C1(C#N)C#N)N(C)C (stereo unspecified) | 1.45
18 | Cc1cccnc1NC(=O)NC(=O)c1ccc(C(C)(C)C)s1 | -6.04
19 | O=C(CC(=O)c1ccccc1)Nc1ccccn1 | -3.01
20 | COc1ccc(NC(=O)c2cc3ccccc3oc2=O)c(OC)c1 | -5.28
21 | NNC(=O)Cn1c(SCc2ccccc2)nc2ccccc21 | -2.77
22 | CCCCOc1ccc(-c2nnn(C(C)(C)C(=O)OC)n2)cc1 | -8.4
23 | CCSc1nnc(NC(=O)C2CCCCC2)s1 | 4.55
24 | COCc1cc(C)nc2sc(C(=O)Nc3ccc(OC)cc3)c(N)c12 | 14.4
25 | CCN(CC)c1ccc(/C=N/NC(=O)c2cccc(S(=O)(=O)N3CCOCC3)c2)c(O)c1 | -8.61
26 | O=C(N/N=C\c1ccc([N+](=O)[O-])o1)C1COc2ccccc2O1 (stereo unspecified) | -18.3

Row | Compound | activity change, negative = viability loss [%]
27 | Clc1ccc(-c2noc(CN3CCOCC3)n2)cc1 | 3.11
28 | COc1ccc(-c2nc3n(c2C)Cc2ccccc2-3)cc1 | -11.2
29 | COc1ccc(-c2cc(-c3ccccc3)c(C#N)c(S(C)=O)n2)cc1 (stereo unspecified) | -46.7
30 | CC(C)(C)c1ccc(C(=O)Nc2sc3c(c2C(=O)O)CCC3)cc1 | 0.132
31 | Cc1ccc(-n2ncc3c(SCC(N)=O)ncnc32)cc1C | 7.62
32 | CC(/C=C1\SC(=O)N(CCCC(=O)O)C1=O)=C\c1ccccc1 | -4.09
33 | Cc1cc(C)n(CCC(=O)N/N=C/c2c(O)ccc3ccccc23)n1 | -39.9
34 | COc1ccc2nc(N3CCN(C(=O)c4ccc([N+](=O)[O-])o4)CC3)sc2c1 | -6.21
35 | Cc1cccc(NC(=O)CNC(=O)Cn2ncc(Cl)c(Cl)c2=O)c1C | -31.9
36 | C/C(=N\Nc1nccnc1Cl)c1ccc(O)c(C)c1 | -1.97
37 | CCOC(=O)c1c(C)[nH]c(C)c1C(=O)COC(=O)c1ccc([N+](=O)[O-])s1 | -27.8
38 | O=C(c1ccc([N+](=O)[O-])s1)N1CCCc2ccccc21 | -14.3
39 | CCOC(=O)C(=Cc1ccc(-n2ccnc2)cc1)C(=O)OCC | -27.7
40 | NC(=O)C1CCN(C2=C(NS(=O)(=O)c3ccc(Br)cc3)C(=O)c3ccccc3C2=O)CC1 | -30.2
41 | Cc1ccc(C(CNS(=O)(=O)c2ccc(Br)cc2)N2CCN(C)CC2)cc1 (stereo unspecified) | -3.91
42 | Cc1cc(N2CCOCC2)ccc1/C=C\[N+](=O)[O-] | -36.5
43 | COc1cc2c(c(OC)c1OC)-c1ccc(N(C)CC(OC)OC)c(=O)cc1[C@@H](NC(C)=O)CC2 | 3.07
44 | Nc1ccc2c(c1)OC1(CCCC1)O2 | -9.31
45 | COc1cc(OC)cc(C(=O)N[C@H](C(=O)Nc2nc3ccccc3[nH]2)C(C)C)c1 | -17.1
46 | Oc1c(CN2CCCC2)cc(COCc2ccccc2)c2cccnc12 | -13.9
47 | CN(C)C1CCN(Cc2cc(COCc3ccccc3)c3cccnc3c2O)C1 (stereo unspecified) | -38.2
48 | COc1cccc(NC(=O)c2cc3c(=O)n4ccccc4nc3n(CC(C)C)c2=N)c1 | -0.783
49 | Cc1ccc(NC(=O)c2cc3cccc([N+](=O)[O-])c3[nH]2)cc1 | -7.95
50 | CCN=c1scc(-c2ccco2)n1/N=C/c1ccc(O)cc1 | -7.86
51 | CC(C)CC(=O)/C=C/n1c(=S)oc2ccccc21 | -34.5
52 | CCC(=O)Nc1cc2nn(-c3ccc(C)cc3)nc2cc1C | 2.93

Row | Compound | activity change, negative = viability loss [%]
53 | Cc1cc(N2CCOCC2)n2ncc(-c3ccccc3Cl)c2n1 | -5.33
54 | O=C(CCl)N(Cc1cc(=O)[nH]c2ccccc12)c1ccccc1 | -28.8
55 | CCNc1nc(N)c(C(=O)c2ccc(Cl)s2)s1 | 12.4
56 | CN(C)c1ccc(CNc2ccccn2)cc1 | 10.9
57 | CN(C)c1ccc(NC(=S)c2ccccn2)cc1 | -42.3
58 | O=C1c2ccccc2C(=O)c2c1ncn2-c1ccccc1 | -48
59 | Cc1c(/C=C/C(=O)c2ccc(Cl)s2)cnn1C | 3.62
60 | CC1CN(N=Cc2ccc([N+](=O)[O-])o2)C(=N)O1 (stereo unspecified) | -22.3
61 | C#Cc1cccc(NC(=O)CSc2nnc(-c3ccc(C(F)(F)F)cn3)o2)c1 | -9.72
62 | Cc1nc(NCCOc2ccccc2)sc1C(=O)Nc1ccccc1 | -18.4
63 | COc1ccc(NC(=O)c2cc(-c3ccccc3Cl)on2)cc1 | 0.072
64 | CCOC(=O)c1cnc2c(ccc3ccccc32)c1N | 5.07
65 | CCOC(=O)c1sc(-c2ccccc2)cc1N | -0.468
66 | Cc1cc(/C(N)=N/OC(=O)Nc2ccc(Cl)cc2)no1 | -5.54
67 | COc1ccc(NCc2nc3ccccc3n2C)cc1 | -16.6
68 | CC(=O)c1cccc(Nc2nc(-c3cccnc3)cs2)c1 | -9.94
69 | CC(C)N1C/C(=C/c2cccnc2)C(=O)/C(=C/c2cccnc2)C1 | -39
70 | CN1C/C(=C/c2cccnc2)C(=O)/C(=C/c2cccnc2)C1 | 4.84
71 | C=CCn1c(C)cc(C(=O)Cn2ncc(Cl)c(Cl)c2=O)c1C | -18.1
72 | O=C(NC1=NCCS1)C1COc2ccccc2O1 (stereo unspecified) | -31.3
73 | Cc1c(C(=O)N(CCO)Cc2ccccc2)oc2c(F)cccc12 | -10.7
74 | COc1cc2ccccc2cc1C(=O)Nc1ccc(N2CCN(C)CC2)cc1 | 2.4
75 | CCC1CCCCN1CCCNC(=O)c1cn(CC)c2ccc(S(=O)(=O)N(C)C3CCCCC3)cc2c1=O (stereo unspecified) | -0.846
76 | COc1c(C)cccc1C(=O)Nc1ccc(N2CCN(S(C)(=O)=O)CC2)cc1 | -1.04
